Compound activity (PubChem BioAssay)
Hits are enriched below; roughly 2.8% of the tested compounds scored in any of these assays.
Pol kappa inh: inhibitors of human DNA polymerase kappa | Q9UBT6 | purified Pol kappa, fluorescent DNA synthesis assay, 10 min | Potency, µM (highest dose often 107 µM), inactives show at the highest dose activity, negative = inhibition, most hits filed as inhibitors | 0.53% of 400,000 active | AID 588579; note: potency is the fitted concentration of half-maximal effect; % is set by controls: 0 for no effect and ±100 for the full control effect
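Activity was followed as the change in fluorescence between reads at 0 and 10 min after starting the reaction with 50 nM substrate. Beforehand, 10 nM polymerase had been preincubated with compound for 15 min at room temperature.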
PI5P4K alpha inh: blocks human PI5P4K alpha kinase activity. PI5P4Kalpha enzyme, ADP-Glo luminescence, 60 min; stronger effect = lower value. max response, %. 1.2% of 330,000 active. P48426; active = max response of -50% or lower; inconclusive = between -30% and -50%; inactive = -30% or higher; note: value at the top dose of about 77 µM; % is set by controls: 0 for no effect and ±100 for the full control effect
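PI5P4Kalpha ADP-Glo assay; 5 microM ATP final; 60 min RT reaction; HEPES pH 7.4/EGTA/CHAPS, 5% DMSO; controls lacking substrate or enzyme; luminescent end-point.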
POLB inh: DNA polymerase beta (human) inhibition; 1.3% of 340,000 active; Potency, µM (series often up to 114 µM), without a hit: top-dose activity change, negative = inhibition, most hits filed as inhibitors; P06746; Pol beta primer extension/strand displacement, fluorescence kinetic; note: potency is the fitted concentration of half-maximal effect; % is set by controls: 0 for no effect and ±100 for the full control effect
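Homogeneous kinetic assay of primer extension and strand displacement by 10 nM Pol beta, preincubated 15 min at room temperature with compound before 50 nM substrate (final) was added. Read at 0 and 10 min; four-parameter Hill fit.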
POLI inh: blocks human DNA polymerase iota activity; Q9UNA4; Pol iota fluorescent replication assay, 10 min; 1% of 390,000 active; Potency, µM (doses to about 115 µM), inactives show at the highest dose activity, negative = inhibition, actives largely listed as inhibitors; note: potency is the fitted concentration of half-maximal effect
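Fluorescent replication assay read twice, at 0 min and 10 min after adding 50 nM (final) substrate. Enzyme (10 nM) and compounds were first incubated 15 min at room temperature; enzyme-free buffer wells were negative controls.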
WRN helicase inh: inhibitors of human WRN helicase | WRN helicase unwinding, fluorescent forked duplex, kinetic | 0.46% of 360,000 active | Q14191 | Potency, µM (doses to about 114 µM), for the others: at the top dose activity change, negative = inhibition, actives largely listed as inhibitors | AID 651768; note: potency is the fitted concentration of half-maximal effect; % is set by controls: 0 for no effect and ±100 for the full control effect; nearly all actives have a fitted effect of over 55% in size
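Fluorescence dequenching readout, ex 525 nm/em 598 nm, kinetic mode: forked duplex DNA (100 nM final) with adjacent fluorophore and quencher unwound by WRN (20 nM final) with 2 mM ATP. Compound preincubation 15 min, room temperature.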
Pol eta inh: inhibitors of human DNA polymerase eta; Q9Y253; recombinant Pol eta, fluorescent DNA replication assay; Potency, µM (highest dose often 114 µM), without a hit: at the top dose activity change, negative = inhibition, actives largely listed as inhibitors; 1.2% of 390,000 active; note: potency is the fitted concentration of half-maximal effect; % is set by controls: 0 for no effect and ±100 for the full control effect
Target sequence (Q9Y253 whole entry, looked up): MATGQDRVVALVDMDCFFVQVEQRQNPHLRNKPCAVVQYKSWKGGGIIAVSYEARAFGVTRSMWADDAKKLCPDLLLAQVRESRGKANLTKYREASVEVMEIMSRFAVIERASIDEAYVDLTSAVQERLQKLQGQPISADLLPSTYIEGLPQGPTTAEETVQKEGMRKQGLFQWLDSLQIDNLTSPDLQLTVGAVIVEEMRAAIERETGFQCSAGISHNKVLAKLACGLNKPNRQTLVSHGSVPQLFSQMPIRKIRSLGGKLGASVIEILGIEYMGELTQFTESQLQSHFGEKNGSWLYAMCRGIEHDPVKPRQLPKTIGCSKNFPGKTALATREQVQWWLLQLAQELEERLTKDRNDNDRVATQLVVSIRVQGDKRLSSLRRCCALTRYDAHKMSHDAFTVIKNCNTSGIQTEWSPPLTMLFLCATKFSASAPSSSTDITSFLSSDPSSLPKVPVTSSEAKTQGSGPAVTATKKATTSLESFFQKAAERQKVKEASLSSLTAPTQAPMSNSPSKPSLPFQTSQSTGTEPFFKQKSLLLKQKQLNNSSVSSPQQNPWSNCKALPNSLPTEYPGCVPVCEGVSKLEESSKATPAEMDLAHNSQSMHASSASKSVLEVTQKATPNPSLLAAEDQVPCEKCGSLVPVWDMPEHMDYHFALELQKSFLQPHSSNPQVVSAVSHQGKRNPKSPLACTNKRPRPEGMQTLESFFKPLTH
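Fluorescent replication assay: 50 nM final substrate added after a 15 min room-temperature compound preincubation with 10 nM enzyme. Signal taken at 0 min and again at 10 min.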
* hit, by the source's call; ? = inconclusive; · = not tested or not shown; [ ] = dose if it differs, or a comment. Unless noted, calls come from the whole dose curve; as a rule, active = well fitted curve in the direction sought with a large enough effect; inconclusive = small, poorly fitted or top-dose-only effect, or another doubt; inactive = no such curve, though single readings can be large; an effect the other way counts as inactive or inconclusive.

SMILES	Pol kappa inh	PI5P4K alpha inh	POLB inh	POLI inh	WRN helicase inh	Pol eta inh
CC(C)[C@H](NS(=O)(=O)c1cccc(Cl)c1)C(=O)OCC(=O)NC(=O)CN1CCCC1=O	?	-6	·	50µM*	-9%	22µM*
COC1=C(Nc2ccc(O)cc2)C(=O)c2ccccc2C1=O	-17%	-14	?	25µM*	-16%	-11%
CCNC(=O)C1CCCN1C(=O)C(CCCN=C(N)N)NC(=O)C(CC(C)C)NC(=O)C(Cc1cn(Cc2ccccc2)cn1)NC(=O)C(Cc1ccc(O)cc1)NC(=O)C(CO)NC(=O)C(Cc1c[nH]c2ccccc12)NC(=O)C(Cc1cnc[nH]1)NC(=O)C1CCC(=O)N1 (stereo not drawn)	0%	-10	-1%	?	7%	-12%
CN1CCN(C(=O)CCCN2C(=O)/C(=C/c3ccccc3)SC2=S)CC1	-23%	-1	31%	24%	-5%	-7%
CCCOc1ccc(C(C)=O)cc1CSc1nc(O)cc(=O)[nH]1	?	-22	?	35µM*	-15%[11.6 µM]	-5%
Cc1cccc(C)c1Nc1c(-c2ccccc2Cl)nc2cnccn12	-23%	·	11%	5%	·	-16%
COc1ccc(-c2nc(SCC(=O)NCc3ccco3)c(-c3ccccc3)[nH]2)cc1OC	-6%	-2	-20%	10%	-14%	-2%
COc1ccccc1-c1c(-c2ccc(OCC(=O)NN)cc2O)n[nH]c1C(F)(F)F	-3%	0	22%	10%	4%	-18%
COc1ccc(C(=O)O/N=C2\C(=O)N(C)c3ccccc32)cc1	0%	-1	·	-4%	-5%	3%
COc1cc(NCCCC(C)N)c2ncccc2c1 (stereo not drawn)	-5%	-3	32µM*	-101%	?	?
CCC(=O)N/N=C/c1ccc(-c2ccc([N+](=O)[O-])cc2)o1	-8%	-9	?	-6%	4%	-8%
CCOC(=O)C1=C(C)N(CCCC(=O)O)C(=O)NC1c1ccccc1OS(=O)(=O)c1ccc([N+](=O)[O-])cc1 (stereo not drawn)	-15%	?	·	5%	-2%	2%
O=C(CSc1ncn(-c2ccccc2)n1)Nc1nc2ccccc2s1	-12%	·	-22%	-16%[58.9 µM]	-2%	-17%
CCOC(=O)c1c(C)[nH]c(C(=O)OCc2ccccc2F)c1C	10%	9	-11%	53%	9%	-17%
CCCSCCCNC(=O)c1ccc2nc(Cc3ccccc3)oc2c1	-11%[60.1 µM]	·	-6%	8%	·	-12%
CC(=O)c1ccc2c(c1)C1C=CCC1C(c1cc3c(cc1Br)OCO3)N2 (stereo not drawn)	-15%	-7	·	-17%	-3%	-4%
N#Cc1c(NC(=O)C2CCCO2)sc2c1CCCCCC2 (stereo not drawn)	-12%	-14	-8%	12%	4%	-8%
COc1ccccc1Nc1nc(NCc2ccco2)c2ccccc2n1	-5%	-6	-24%	55%	-31%	-12%
CCC(Sc1ncc(S(=O)(=O)c2ccc(C)cc2)c(=O)[nH]1)C(=O)Nc1cc(C)ccc1C (stereo not drawn)	-4%	·	25µM*	?	·	-5%
CCCc1nc2sc3c(SCC(=O)NCc4ccco4)ncnc3c2c2c1CCC2	28µM*	·	10µM*	?	40µM*	14µM*
CCOc1ccc(CCNC(=O)c2cnc3sc(N4CCCCCC4)nn3c2=O)cc1	-1%	·	-9%	89µM*	·	-12%
Nc1nnnn1-c1cccc([N+](=O)[O-])c1	-8%	12	·	28%	1%	-11%
O=C(Nc1ccccc1Br)c1cnn2c1NC(=C1CC1)C=C2C(F)F	-19%	·	·	?	·	·
C=CCn1c(COc2ccccc2-c2ccccc2)nnc1SCC(=O)NC(=O)NCc1ccco1	-5%	·	-15%	?	1%	-10%
COc1cccc(NC(=O)CN(C)S(=O)(=O)c2cccs2)c1	-22%	·	-24%	7%	·	-12%
SMILES	Pol kappa inh	PI5P4K alpha inh	POLB inh	POLI inh	WRN helicase inh	Pol eta inh
Cc1cc(/C=C2/C(=N)N3C(=NC2=O)SN=C3S(C)(=O)=O)c(C)n1-c1ccccc1F	-13%	-62*	5%	?	-12%[57.1 µM]	79µM*
CCOC(=O)C1(CC2CCCCO2)CCN(Cc2nc(C(C)C)cs2)CC1 (stereo not drawn)	-13%	2	-12%	17%	-9%	-10%
Nc1nc(=O)n(C2CCCO2)cc1Br (stereo not drawn)	-6%	0	·	14%	-12%	-14%
COc1cccc(C2C3=C(N=c4s/c(=C\c5ccc(OCC(=O)O)cc5)c(=O)n42)c2ccccc2CC3)c1 (stereo not drawn)	-16%	?	?	-4%	-20%	89µM*
O=C(/C=C1\C(=O)Nc2ccccc21)/C=C1\C(=O)Nc2ccccc21	-12%	-83*	6%	?	-9%	-15%
Cc1ccc(/C=C2\C(=N)N3N=C(CC(=O)N4CCOCC4)SC3=NC2=O)o1	?	-22	?	?	-34%	28µM*
Cc1cccc(C)c1NC(=O)CSCC(=O)c1ccc(O)c(O)c1	-40%	-5	-26%	20µM*	?	?
CCOCCCNC(=O)Cc1ccc(-n2c(CC)nc3cccnc32)cc1	-2%	-3	22%	25%	2%	-19%
O=C(O)CCc1ccc(-c2ccc(Br)cc2)o1	?	·	28%	40µM*	?	-3%
O=S(=O)(/N=S1\CC=CCN1S(=O)(=O)c1ccccc1)c1ccccc1 (stereo not drawn)	-8%	-50*	·	28µM*	8.9µM*	-12%
COc1cc2nc(Cl)nc(NC3CCN(Cc4ccccc4)CC3)c2cc1OC	0%	·	·	11%	·	·
N/C(=N\OS(=O)(=O)c1ccccc1)c1ccncc1	2%	-5	22%	20µM*	-2%	-5%
CCOC(=O)C(=O)N(C)c1c(CC)nc2c(OCc3ccc(OC(F)F)cc3)cccn12	·	4	·	·	-4%	·
O=C(O)CN1C(=O)c2ccc(Oc3cccc4c3C(=O)N(CC(=O)O)C4=O)cc2C1=O	-7%	·	-23%	17%	-7%[57.1 µM]	79µM*
CCOC(=O)c1cnn(-c2nc(SC)nc3sc4c(c23)CCC4)c1N	-15%	?	10µM*	?	-8%	?
CCCCN(C(=O)CN1C(=O)C2CCCCC2C1=O)c1c(N)n(CCC)c(=O)[nH]c1=O (stereo not drawn)	3%	2	·	19%	-7%	-19%
